# In PubChem BioAssay AID1117319 (Southern Research Institute, 2015):
# Hit rate of the full screen: of about 260,000 compounds, about 1,500 (0.58%) were called active. Not shown: some 5% with an inconclusive outcome. Only a sample is shown. Results with a measured potency or affinity are listed apart. A number with no mark means an inactive call.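 The calls were made as follows: active = inhibition above a set limit at one or more doses, reproduced on every date tested; inconclusive = results disagree between test dates, or hit never tested in dose response; inactive = the rest.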
# Target: Virion infectivity factor (Human immunodeficiency virus type 1 group M subtype B (isolate BH10)) + Virion infectivity factor (Human immunodeficiency virus type 1 group M subtype B (isolate BRU/LAI)) + Virion infectivity factor (Human immunodeficiency virus type 1 group M subtype B (isolate PCV12)) + Virion infectivity factor (Human immunodeficiency virus type 1 group M subtype B (isolate HXB2)) + DNA dC->dU-editing enzyme APOBEC-3G (Homo sapiens) (UniProt P69720+P69721+P69722+P69723+Q9HC16)
# Assay: HIV-1 Vif–A3G interaction blockers – biochemical, TR-FRET, GST-Vif 1-94, biotin-A3G peptide, dose response retest, primary screen (AID 1117319);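 also: Vif residues 1-94 fused to GST binding biotinylated APOBEC3G peptide 110-148; 0% = full assay without inhibitor and 100% = GST in place of GST-Vif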
# Conditions: TR-FRET GST-Vif / biotin-A3G peptide binding; stronger effect = higher value
row,SMILES,inhibition [%]
1,COc1cc(-c2nnc(NC(=O)CCS(=O)(=O)c3ccccc3)o2)cc(OC)c1OC,2.37
2,Cn1cccc1/C=C1\SC(=S)N(NC(=O)c2ccc(F)cc2)C1=O,14.3
3,O=C(O)Cn1cc(/C=C2/NC(=O)N(c3ccc(Cl)cc3)C2=O)c2ccccc21,-2.83
4,Cc1cc(/C=C2/C(=O)NN(c3ccccc3)C2=O)c(C)n1-c1ccc(O)cc1,-5.99
5,O=C1c2cccnc2C(=O)N1Cc1ccco1,7.44
6,CC1(C)CC(=O)C2=C(C1)N(Cc1ccco1)C(=O)NC2(C(F)(F)F)C(F)(F)F,-1.11
7,O=C1CNC(=S)N1Cc1ccc(F)cc1,5.9
8,O=C(O)Cn1cc(/C=C2\SC(=O)N(c3ccccc3)C2=O)c2ccccc21,-7.51
9,Cc1cc(/C=C2\SC(=S)N(Cc3ccco3)C2=O)c(C)n1-c1ccccc1,3.57
10,CNC(=O)C[C@H]1C(=O)N(C2CCCCC2)C[C@@H]1C,8.77
11,COCCn1c(C)cc(/C=C(\C#N)C(=O)OCC(=O)N(C)c2c(N)n(Cc3ccccc3)c(=O)[nH]c2=O)c1C,10.7
12,N#Cc1c(F)cccc1NCc1cccs1,-3.38
13,Cc1nc(C)c(C(=O)C2=C(O)C(=O)N(CCCn3ccnc3)C2c2ccc(Cl)cc2)s1 (stereo not given),0.13
14,COc1ccc(-c2cc(C(=O)N3CCC3)c3ccccc3n2)cc1OC,-14.9
15,Cc1ccc(C(=O)O)c(C(=O)Nc2nc3ccccc3s2)c1,-4.97
16,O=C(/C=C/c1cccs1)Nc1ccc(N2CCOCC2)c(S(=O)(=O)Nc2ccccc2Cl)c1,-5.05
17,O=Cc1cccn1-c1ccc2ccccc2c1,-0.71
18,O=C1Nc2ccccc2/C1=C\c1cccn1-c1ccc(OC(F)(F)F)cc1,5.25
19,Cn1c(=O)n(C)c2cc(/C=C3/NC(=O)N(Cc4ccccc4)C3=O)ccc21,-1.59
20,Cc1ccc(/C=C2/NC(=O)N(Cc3ccccc3)C2=O)s1,3.49
21,CC1=CC2=NC(=O)/C(=C\c3cccn3CCOc3cccc(C)c3)C(=N)N2O1,-1.97
22,COc1cccc(OCCn2cccc2/C=C2/C(=N)N3OC(C)=CC3=NC2=O)c1,1.07
23,O=C1N/C(=C/c2cccn2-c2ccc(F)cc2)C(=O)N1Cc1ccccc1,6.05

row,SMILES,inhibition [%]
1,Cn1cccc1/C=C1\SC(=Nc2ccccc2)NC1=O,-5.03
2,O=C(COC(=O)c1ccccc1Sc1ccc(C(F)(F)F)cc1[N+](=O)[O-])NC(=O)NC1CCCC1,-2.59
3,CCCN1C(=O)/C(=c2\sc3nc(=O)c(Cc4ccc(C)cc4)nn3c2=O)c2ccccc21,1.89
4,CC1(C(=O)O)CCC(C(=O)NNC(=O)c2ccccc2O)C1(C)C (stereo not given),-0.63
5,COc1cc(/C=C2\SC(=O)N(CCNC(=O)c3c(C)noc3C)C2=O)cc(OC)c1OC,-5.96
6,Cc1ccc(S(=O)(=O)N2CCOCC2)cc1NC(=O)COC(=O)c1ccc2c(c1)OCCO2,-7.03
7,O=C1N/C(=C/c2cccn2-c2ccccc2)C(=O)N1Cc1ccc(F)cc1,15.6
8,O=C1N/C(=C/c2cccn2-c2ccc(F)cc2)C(=O)N1Cc1ccccc1F,5.17
9,COc1ccc(NC(=O)CN(C)C(=O)C2CC(=O)N(c3cccc4ccccc34)C2)cc1 (stereo not given),2.19
10,COc1cc(C2CC(=O)Nc3cc(C)c(C)cc32)cc(OC)c1OC (stereo not given),-9.63
11,COc1cc2c(cc1OC)C(c1cccc(OC)c1OC)CC(=O)N2 (stereo not given),2.22
12,O=C(NCC(=O)N(c1ccc2c(c1)OCO2)C(C(=O)NC1CCCC1)c1ccncc1)c1ccco1 (stereo not given),21.4
13,CC(C)(C)NC(=O)C(c1ccncc1)N(C(=O)CNC(=O)c1ccco1)c1ccc(F)cc1 (stereo not given),5.09
14,COc1cccc(NC(=O)CN(C)C(=O)CCCc2nc3ccccc3c(=O)[nH]2)c1,4.69
15,CCCCCOc1ccc(C2NC(=O)NC2=O)cc1 (stereo not given),0.64
16,CCN(c1ccc(OC)cc1)S(=O)(=O)c1nnc(NC(=O)COc2ccccc2)s1,6.53
17,O=C(CN1C(=O)CCSc2ccccc21)Nc1ccc2c(c1)OCCO2,4.27
18,COC(=O)c1ccc(COc2ccccc2/C=C(\C#N)C(=O)Nc2c(C)cccc2C)cc1,-2.89
19,COC(=O)c1ccc(COc2ccccc2/C=C(\C#N)C(=O)Nc2ccc(C)cc2)cc1,-4.01
20,COCCNC(=O)C1(C)Oc2ccccc2NC1=O (stereo not given),1.83
21,Cc1oc(-c2ccccc2F)nc1CS(=O)(=O)CC(=O)N1CCN(Cc2ccccc2)CC1,5.89
22,CCOC(=O)CN(C(=O)CSc1nnc(COc2ccc(OC)cc2)n1C)c1ccccc1,0.19
